Measurements: PubChem BioAssay
Active and inactive are the calls of the source. Unless noted, how the calls were made is not given here.

Experiments:
[1] = tested on: Wnt5a (protein binding on small-molecule microarray); assay: Wnt5a binders on small-molecule microarray, primary screen, biophysical, 635/667 nm fluorescence (AID 1142); conditions: 635 nm fluorescence, higher = more signal;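 further: fluorescence read at 667 nm with signal to noise per printed feature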
[2] = cell viability in Huh7 cells, primary screen, cytotoxicity control for HCV replication inhibitor project, CellTiter-Glo luminescence, basal, 48 h (AID 1143); conditions: Huh7 HCV replicon, higher = more signal, called active from +8 up or from −8 down;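 further: Huh7 hepatoma cells carrying a hepatitis C replication reporter with no stimulus; test concentration not given here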
[3] = P. aeruginosa biofilm formation inhibitors, primary screen, PAO1 strain, BacTiter-Glo luminescence, LB-PBS (AID 1144); conditions: 12 h, higher = more signal
[4] = CREB reporter modulators without forskolin, primary screen, cell-based, PC12, CRE-LacZ reporter, unstimulated (AID 1145); conditions: no forskolin, luminescence, 4.5 h, higher = more signal, called active from +8 up or from −8 down
[5] = CREB reporter modulators under forskolin, primary screen, cell-based, PC12, CRE-LacZ reporter, forskolin-stimulated (AID 1146); conditions: luminescence, 4.5 h, higher = more signal, called active from +8 up or from −8 down;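 further: PC12 cells with 6xCRE LacZ reporter stimulated by forskolin 10 µM; beta-galactosidase reporter signal reflecting CREB driven transcription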
[6] = molecular target: Streptavidin (Streptomyces avidinii) (UniProt P22629); assay: streptavidin binders on small-molecule microarray, primary screen, artefact control for SMM compound annotation, biophysical, 635/667 nm fluorescence (AID 1147); conditions: streptavidin binding, higher = more signal;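 further: signal reflects streptavidin binding to arrayed compounds as a control protein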
Streptavidin (Streptomyces avidinii), sequence (P22629 whole entry, looked up): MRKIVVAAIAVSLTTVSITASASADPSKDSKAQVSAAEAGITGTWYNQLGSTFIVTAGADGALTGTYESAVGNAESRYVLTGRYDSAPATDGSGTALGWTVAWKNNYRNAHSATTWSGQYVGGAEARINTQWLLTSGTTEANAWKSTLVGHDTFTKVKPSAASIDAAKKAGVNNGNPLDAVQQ

[7] = small-molecule binders of probe aInhba, primary screen, biochemical, small-molecule microarray, 635/667 nm fluorescence (AID 1148); conditions: higher = more signal;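 further: score merges 667nm spot fluorescence with signal-to-noise for antibody binding to printed compounds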
Torsin-1A (Homo sapiens) [8] = molecular target: Torsin-1A (Homo sapiens) (UniProt O14656); assay: torsin A binders from cell lysate, primary screen, small-molecule microarray, wild-type, 635/667 nm (AID 1149); conditions: COS7 hTOR1A-WT lysate, 635 nm fluorescence, higher = more signal
Torsin-1A (Homo sapiens), sequence (O14656 whole entry, looked up): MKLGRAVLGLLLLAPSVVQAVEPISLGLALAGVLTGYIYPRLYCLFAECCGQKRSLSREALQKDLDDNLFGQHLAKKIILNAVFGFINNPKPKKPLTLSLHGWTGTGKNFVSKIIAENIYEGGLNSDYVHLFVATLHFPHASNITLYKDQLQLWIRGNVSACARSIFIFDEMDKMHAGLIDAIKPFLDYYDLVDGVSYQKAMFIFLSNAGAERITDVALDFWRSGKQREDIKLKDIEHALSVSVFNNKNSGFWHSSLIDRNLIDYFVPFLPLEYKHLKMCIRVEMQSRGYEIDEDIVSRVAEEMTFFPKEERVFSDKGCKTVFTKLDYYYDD

Torsin-1A (Homo sapiens) [9] = molecular target: Torsin-1A (Homo sapiens) (UniProt O14656); assay: small-molecule binders of mutant TOR1A in lysate, primary screen, cell lysate, small-molecule microarray, COS7 lysate, 635/667 nm fluorescence (AID 1150); conditions: COS7 hTOR1A mutant lysate, 635 nm fluorescence, higher = more signal;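 further: score pools 667 nm emission and signal to noise measuring lysate protein binding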
[10] = tested on: Sonic hedgehog protein (Shh); assay: small-molecule binders of Shh protein, primary screen, biochemical, small-molecule microarray, 635/667 nm fluorescence (AID 1151); conditions: small-molecule microarray binding, 635 nm fluorescence; higher = more signal;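 further: Shh protein binding to compounds spotted on small-molecule microarray slides; score combines spot fluorescence intensity with signal-to-noise across triplicate slides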
[11] = E. coli DRC41 culture turbidity changes, primary screen, E. coli filamentation inducer project, strain DRC41, OD650, 48 h (AID 1152);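 further: E. coli MC1000 strain DRC41 lacking acrAB efflux pump and sulA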; conditions: E. coli DRC41 (acrAB sulA), higher = more signal, called active from +8 up or from −8 down
[12] = small-molecule binders of probe aLefty1, primary screen, biochemical, small-molecule microarray, 635/667 nm fluorescence (AID 1153); conditions: higher = more signal;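 further: score merges spot fluorescence with signal-to-noise ratio from the scanned slide images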
[13] = PSAC antagonists in infected red cells, primary screen, cell-based, P. falciparum Indochina, OD700, 1 h (AID 1154); conditions: P. falciparum Indochina infected RBC osmotic lysis, higher = more signal, called active from +8 up or from −8 down
[14] = PSAC antagonists in infected red cells, primary screen, cell-based, P. falciparum Indochina, OD700, 2 h (AID 1155);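 further: lysis reports solute entry through the parasite surface anion channel PSAC; channel blockers reduce lysis of infected cells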; conditions: P. falciparum Indochina infected erythrocytes, osmotic lysis OD700; higher = more signal, called active from +8 up or from −8 down
[15] = osmotic lysis modulators in infected erythrocytes, primary screen, PSAC antagonist project, cell-based, P. falciparum Indochina, OD700, 3 h (AID 1156); conditions: higher = more signal, called active from +8 up or from −8 down
[16] = PSAC antagonists in infected red cells, primary screen, cell-based, P. falciparum Indochina, OD700, 18 h (AID 1157); conditions: P. falciparum Indochina infected erythrocytes, osmotic lysis OD700, 18 h; higher = more signal, called active from +8 up or from −8 down
[17] = modulators of S6 phosphorylation in cells, primary screen, cell-based, A549, cytoblot, luminescence, serum-stimulated (AID 1158); conditions: A549 phospho-S6 cytoblot, 5 h, higher = more signal;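 further: serum-stimulated A549 lung adenocarcinoma cells; signal is phosphorylated S6 detected by cytoblot immunostaining with HRP secondary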
[18] = molecular target: NADPH oxidase 2 (Homo sapiens) (UniProt P04839); assay: NOX2-dependent H2O2 signal modulators, primary screen, NOX inhibitor project, cell-based, HEK293-NOX2, PMA-stimulated, Amplex Red fluorescence (AID 1159); conditions: 45 min, higher = more signal, called active from +8 up or from −8 down; further: test concentration not given here
NADPH oxidase 2 (Homo sapiens), sequence (P04839 whole entry, looked up): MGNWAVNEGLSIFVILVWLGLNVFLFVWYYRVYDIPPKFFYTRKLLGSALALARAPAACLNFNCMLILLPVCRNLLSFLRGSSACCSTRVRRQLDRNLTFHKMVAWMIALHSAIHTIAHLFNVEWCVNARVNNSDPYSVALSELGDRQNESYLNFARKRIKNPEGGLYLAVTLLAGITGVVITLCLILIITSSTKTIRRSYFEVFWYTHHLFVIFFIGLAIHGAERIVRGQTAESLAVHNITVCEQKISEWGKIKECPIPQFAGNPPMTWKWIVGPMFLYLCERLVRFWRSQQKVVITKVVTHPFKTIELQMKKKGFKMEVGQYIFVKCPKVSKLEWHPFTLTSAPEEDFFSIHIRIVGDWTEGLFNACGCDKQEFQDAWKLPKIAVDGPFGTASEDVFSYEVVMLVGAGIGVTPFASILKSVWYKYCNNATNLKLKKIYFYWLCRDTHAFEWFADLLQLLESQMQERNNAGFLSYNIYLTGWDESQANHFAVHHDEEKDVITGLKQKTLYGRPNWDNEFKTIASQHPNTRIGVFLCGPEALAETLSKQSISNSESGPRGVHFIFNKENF

[19] = molecular target: NADPH oxidase 4 (Homo sapiens) (UniProt Q9NPH5); assay: NOX4-dependent H2O2 signal modulators, primary screen, NOX inhibitor project, cell-based, HEK293-NOX4, tetracycline-induced, Amplex Red fluorescence (AID 1160); conditions: 45 min, higher = more signal, called active from +8 up or from −8 down
NADPH oxidase 4 (Homo sapiens), sequence (Q9NPH5 whole entry, looked up): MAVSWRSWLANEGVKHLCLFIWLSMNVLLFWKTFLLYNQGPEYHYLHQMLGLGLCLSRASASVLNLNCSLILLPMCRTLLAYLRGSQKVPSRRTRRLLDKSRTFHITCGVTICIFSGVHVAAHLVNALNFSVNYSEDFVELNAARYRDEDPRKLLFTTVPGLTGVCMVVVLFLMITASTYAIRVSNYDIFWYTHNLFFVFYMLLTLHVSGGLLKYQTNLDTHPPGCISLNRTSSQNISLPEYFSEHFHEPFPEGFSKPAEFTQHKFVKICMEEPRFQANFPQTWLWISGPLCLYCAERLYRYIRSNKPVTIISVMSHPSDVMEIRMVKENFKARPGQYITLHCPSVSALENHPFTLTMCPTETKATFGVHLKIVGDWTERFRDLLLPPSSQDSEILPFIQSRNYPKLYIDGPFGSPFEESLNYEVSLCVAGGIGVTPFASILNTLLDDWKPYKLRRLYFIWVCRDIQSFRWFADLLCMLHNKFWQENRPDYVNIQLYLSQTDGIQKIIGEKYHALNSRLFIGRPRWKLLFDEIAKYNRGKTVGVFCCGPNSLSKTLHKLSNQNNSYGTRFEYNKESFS

[20] = molecular target: NADPH oxidase 5 (Homo sapiens) (UniProt Q96PH1); assay: NOX5-dependent H2O2 signal modulators, primary screen, NOX inhibitor project, cell-based, HEK293-NOX5, Amplex Red fluorescence (AID 1161); conditions: HEK293-NOX5, ionomycin, 45 min, higher = more signal
NADPH oxidase 5 (Homo sapiens), sequence (Q96PH1 whole entry, looked up): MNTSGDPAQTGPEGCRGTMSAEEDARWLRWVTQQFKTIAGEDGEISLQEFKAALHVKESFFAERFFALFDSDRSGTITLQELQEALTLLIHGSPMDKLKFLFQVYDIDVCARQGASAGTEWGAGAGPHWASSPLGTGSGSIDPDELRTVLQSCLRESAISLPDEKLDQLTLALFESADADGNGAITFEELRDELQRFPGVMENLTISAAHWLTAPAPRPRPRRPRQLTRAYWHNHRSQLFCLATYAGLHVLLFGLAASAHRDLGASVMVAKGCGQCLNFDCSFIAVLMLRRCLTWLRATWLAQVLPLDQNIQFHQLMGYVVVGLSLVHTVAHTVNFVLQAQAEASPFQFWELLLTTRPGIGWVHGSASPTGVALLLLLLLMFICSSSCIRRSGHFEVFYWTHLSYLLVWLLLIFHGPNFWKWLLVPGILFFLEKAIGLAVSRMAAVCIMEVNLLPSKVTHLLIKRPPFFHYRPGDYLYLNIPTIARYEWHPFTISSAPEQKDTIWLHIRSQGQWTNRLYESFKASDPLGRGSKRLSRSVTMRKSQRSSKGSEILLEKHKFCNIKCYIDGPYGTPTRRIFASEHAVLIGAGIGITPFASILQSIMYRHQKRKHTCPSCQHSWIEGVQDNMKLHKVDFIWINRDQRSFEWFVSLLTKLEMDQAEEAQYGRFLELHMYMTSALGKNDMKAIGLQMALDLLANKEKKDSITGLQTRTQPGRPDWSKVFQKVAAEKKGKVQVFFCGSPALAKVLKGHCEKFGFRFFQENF

Row | Compound | composite z-score [1] | z-score [2] | z-score [3] | z-score [4] | z-score [5] | composite z-score [6] | composite z-score [7] | composite z-score (Torsin-1A (Homo sapiens) [8]) | composite z-score (Torsin-1A (Homo sapiens) [9]) | composite z-score [10] | z-score [11] | composite z-score [12] | z-score [13] | z-score [14] | z-score [15] | z-score [16] | z-score [17] | z-score [18] | z-score [19] | z-score [20]
1 | CC#CCOCCC=C1c2ccccc2[C@@H](OC)[C@@H]1C | 0.179 | 0.447 (inactive) | -0.445 (inactive) | 1.42 (inactive) | -0.146 (inactive) | -0.534 | -0.122 | 0.147 | 0.481 | 0.584 | 0.673 (inactive) | -0.0004 | 1.25 (inactive) | -0.16 (inactive) | -0.156 (inactive) | 0.0739 (inactive) | -0.161 | 0.114 (inactive) | 0.936 (inactive) | 0.696
2 | COC(=O)[C@H](C)NC(=O)CCC1CC(OC(=O)NCc2ccc3c(c2)OCO3)CC2(CCCC(COC(=O)NCc3ccccc3)O2)O1 (stereo not given in full) | 0.298 | -0.268 (inactive) | -0.801 (inactive) | -0.345 (inactive) | -0.169 (inactive) | 0.115 | -0.0136 | 0.283 | 0.177 | 1.38 | 1.07 (inactive) | -0.0061 | 1.08 (inactive) | 0.0056 (inactive) | 0.049 (inactive) | 0.272 (inactive) | 0.307 | 0.154 (inactive) | 1.22 (inactive) | 0.654
3 | Cc1ccc(C(C)C)n1C(=O)OC(C)(C)C | 0.211 | -0.841 (inactive) | -1.5 (inactive) | -0.708 (inactive) | 0.686 (inactive) | 0.963 | -0.176 | 0.356 | 0.196 | 0.675 | -0.241 (inactive) | -0.0934 | -0.446 (inactive) | -1.44 (inactive) | -0.165 (inactive) | -1.53 (inactive) | 1.04 | -0.137 (inactive) | 0.209 (inactive) | 0.674
4 | CCOC(=O)[C@H](Cc1ccccc1)NC(=O)CCC1CC(OC(=O)NCc2cccc3ccccc23)CC2(CCCC(COC(=O)NCCc3ccccc3OC)O2)O1 (stereo not given in full) | 0.201 | -0.534 (inactive) | 0.0213 (inactive) | 0.104 (inactive) | -0.745 (inactive) | 0.486 | -0.0552 | 0.265 | 0.0946 | 1.1 | -0.0287 (inactive) | -0.101 | -0.623 (inactive) | 0.185 (inactive) | -0.602 (inactive) | 0.0286 (inactive) | -0.352 | 0.884 (inactive) | 1.15 (inactive) | 1.06
5 | COc1ccc(O[C@H]2C=C[C@@H](c3ccccc3)O[C@@H]2COC(=O)CCC(C)=NOC[C@@H](O)COCc2ccco2)cc1 | -1.31 | -1.42 (inactive) | 0.104 (inactive) | 3.94 (inactive) | -0.215 (inactive) | -2.51 | -0.443 | -6.12 | -2.73 | -1.09 | -1.45 (inactive) | -1.43 | 6.71 (inactive) | -1.05 (inactive) | 0.382 (inactive) | -2.06 (inactive) | 1.18 | -3.53 (inactive) | -0.876 (inactive) | -4.55
6 | CO[C@H]1COC(=O)[C@H](C)COC(=O)[C@@H](OCc2ccccc2)C=C[C@@H]1C | -0.19 | -0.108 (inactive) | -0.462 (inactive) | -0.745 (inactive) | -0.786 (inactive) | -0.316 | -0.273 | 0.489 | 0.214 | 0.307 | 0.623 (inactive) | -0.193 | 0.345 (inactive) | 0.0669 (inactive) | -0.258 (inactive) | 0.0584 (inactive) | 0.893 | -0.596 (inactive) | 0.603 (inactive) | 0.214
7 | CC(=O)OC[C@H]1O[C@@H](ON=C(C)C)[C@H](OC(C)=O)[C@@H](OC(C)=O)[C@@H]1OC(C)=O | 0.47 | 0.238 (inactive) | -0.291 (inactive) | 0.499 (inactive) | 0.101 (inactive) | -1.26 | -0.0695 | 0.456 | 0.188 | -0.856 | -1.83 (inactive) | 0.145 | 0.421 (inactive) | 1.12 (inactive) | 0.638 (inactive) | 0.539 (inactive) | 0.152 | 1.27 (inactive) | 0.378 (inactive) | -0.611
8 | CC1(C)O[C@H]2O[C@H]([C@H](O)CON=C3[C@H]4CCn5c(=O)n(-c6ccccc6)c(=O)n5[C@H]4[C@H](O)[C@@H]4O[C@H]34)[C@H](O)[C@H]2O1 | 0.0179 | -0.279 (inactive) | -0.295 (inactive) | 0.494 (inactive) | 0.771 (inactive) | 0.0676 | -0.154 | 0.43 | -0.0174 | -0.217 | -0.169 (inactive) | -0.0375 | 0.246 (inactive) | 0.282 (inactive) | 0.267 (inactive) | 0.343 (inactive) | -0.693 | 0.197 (inactive) | 0.0828 (inactive) | -0.47
